High-throughput results deposited in PubChem by The Scripps Research Institute Molecular Screening Center.
Fam108B counter – counter-screen for RBBP9 inhibitors: inhibitors of mouse Fam108B. AID 1947. inhibition, % at 9.51 µM. recombinant Fam108B, FP-Rh probe fluorescence polarization. 300,000 tested, 0.33% active;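 active means inhibition above the screen mean inhibition plus 3 SD, computed separately per campaign, cut at about 18% in these data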;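 further: inhibitors lower polarization as less probe binds the enzyme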
PME-1 inh – blocks human protein phosphatase methylesterase 1. Q9Y570. inhibition, % at 5.9 µM. 320,000 tested, 0.53% active. recombinant PME-1, FP-Rh probe fluorescence polarization;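 active means inhibition above the campaign mean of all compounds plus 3 SD, cut at about 26% in these data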;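 further: competitive labeling of PME-1 active site by serine hydrolase directed probe; inhibitors block probe labeling so polarization falls and inhibition rises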
PREPL inh – inhibitors of human prolyl oligopeptidase-like enzyme PREPL | 320,000 tested, 0.68% active | inhibition, % at 5.96 µM | recombinant PREPL, fluorescence polarization activity-based probe | Q4J6C6; in the data active means inhibition above about 43%
LYPLA1 inh – counter-screen for PME1 inhibitors: inhibitors of human LYPLA1; O75608; recombinant LYPLA1, FP-Rh probe fluorescence polarization; inhibition, % at 5.9 µM; 320,000 tested, 0.16% active;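 active means inhibition above the mean of all tested compounds plus 3 SD, set per campaign, cut at about 14% in these data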;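 further: inhibitors block serine hydrolase probe labeling of LYPLA1 so polarization falls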
Target sequence (O75608 whole entry, looked up): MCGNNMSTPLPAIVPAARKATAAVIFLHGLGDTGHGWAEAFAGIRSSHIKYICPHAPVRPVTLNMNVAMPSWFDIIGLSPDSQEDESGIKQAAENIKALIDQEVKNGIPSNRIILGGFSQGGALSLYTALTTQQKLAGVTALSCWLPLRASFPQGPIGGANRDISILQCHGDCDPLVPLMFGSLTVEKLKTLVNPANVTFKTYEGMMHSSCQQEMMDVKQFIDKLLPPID
LYPLA2 inh – counter-screen for PME1 inhibitors: inhibitors of human LYPLA2; AID 2177; 320,000 tested, 0.38% active; recombinant LYPLA2, FP-Rh probe fluorescence polarization; inhibition, % at 5.9 µM; O95372;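 active means inhibition above the screen-wide mean plus 3 SD, limit set per campaign, cut at about 26% in these data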
Target sequence (O95372 whole entry, looked up): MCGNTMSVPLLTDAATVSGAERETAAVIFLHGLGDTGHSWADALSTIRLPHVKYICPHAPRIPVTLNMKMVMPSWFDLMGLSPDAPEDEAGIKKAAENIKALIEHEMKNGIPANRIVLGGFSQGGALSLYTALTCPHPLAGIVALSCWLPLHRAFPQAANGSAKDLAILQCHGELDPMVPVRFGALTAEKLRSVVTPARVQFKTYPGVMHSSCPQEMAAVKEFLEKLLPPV
Fam108b inh conf – confirmation of mouse Fam108b serine hydrolase inhibitors; shares compounds with Fam108B counter; recombinant Fam108b, FP-Rh probe fluorescence polarization; inhibition, % at 9.51 µM; AID 1978; 930 tested, 44% active;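 active means inhibition above a limit from the primary screen, the mean over all compounds plus 3 SD, cut at about 19% in these data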;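 further: inhibitors free the probe so polarization falls as inhibition rises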
Fam108b ABPP HTS – mouse ABHD17B inhibition | shares compounds with Fam108B counter | recombinant Fam108b, gel-based ABPP, fluorophosphonate probe | inhibition, % at 20 µM | 260 tested, 44% active; in the data active means inhibition above about 40%
Each line names hits and unclear results; the compound was inactive in the other large screens (follow-up assays come after a bar, where shown). In the library only some 1.3% were active in any assay of this set; here they are far more common.

CN1C(=O)/C(=C/c2ccc(C(=O)Nc3ccc(O)cc3C(=O)O)cc2)SC1=S	Fam108B counter 18.7, PME-1 inh 35.1 | Fam108b inh conf inactive
Brc1ccc(C2Nc3cccc4cccc(c34)N2)s1	Fam108B counter 42, PME-1 inh 33 | Fam108b inh conf 28
CCN(CC)c1ccc(C2Nc3cccc4cccc(c34)N2)c(O)c1	Fam108B counter 50.8, PME-1 inh 47.5 | Fam108b inh conf 53.5 | Fam108b ABPP HTS 90.0
CC(C)Oc1ccc(C(=O)Nc2ccc(S(=O)(=O)N3CCN(C)CC3)cc2)cc1	none
CCOC(=O)C1C(=O)NC(N2CCCCC2)=NC1c1ccccc1 (configuration not stated)	none
Cc1cccc(CC(=O)NCCS(=O)(=O)N2CCN(c3cccc(Cl)c3)CC2)c1	none
O=S(=O)(c1c(F)cccc1F)N1CCN(C(=S)NCc2ccc3c(c2)OCO3)CC1	Fam108B counter 25 | Fam108b inh conf inactive
CCOC(=O)/C(C#N)=C\c1cc(C)n(-c2ccccc2)c1C	none
O=C1NN(c2cccc(Br)c2)C(=O)/C1=C/c1ccc(-c2cc([N+](=O)[O-])ccc2O)o1	Fam108B counter 20.5 | Fam108b inh conf inactive
O=C(Nc1nc(-c2ccccc2)cs1)c1ccccc1NS(=O)(=O)c1ccc(F)cc1	Fam108B counter 24 | Fam108b inh conf inactive
COc1ccc(CCNC(=O)CNCC(c2ccccc2)N(C)C)cc1OC (configuration not stated)	none
S=C1N(c2ccccc2)CN(CCN2CCOCC2)CN1c1ccccc1	none
Clc1ccc(C2Nc3cccc4cccc(c34)N2)cc1	Fam108B counter 28 | Fam108b inh conf 22
c1cc2c3c(cccc3c1)NC1(CCC3(CC1)Nc1cccc4cccc(c14)N3)N2	Fam108B counter 36, PME-1 inh 47 | Fam108b inh conf inactive
COc1ccc(C2(C)CC(C)(C)Nc3ccccc32)cc1 (configuration not stated)	none
CC1=CC(C#N)(C#N)C(C#N)(C#N)C(c2ccccc2)N1 (configuration not stated)	Fam108B counter 43, PME-1 inh 50, LYPLA1 inh 42, LYPLA2 inh 44 | Fam108b inh conf inactive
CCC(C)CCN1C(N(C)C)=NC[C@@H]1Cc1ccccc1 (some centres not stated)	none
COc1cc2cc(-c3ccc(O)cc3O)nc(C)c2cc1OC	Fam108B counter 20 | Fam108b inh conf 21
Nc1nn2c(-c3ccccc3)cc(=O)[nH]c2c1N=Nc1ccc(O)cc1	Fam108B counter 21 | Fam108b inh conf inactive
Cc1ccc(-n2c(O)c(/C=N/Nc3ccc(S(=O)(=O)N4CCOCC4)cc3[N+](=O)[O-])c3ccccc3c2=O)c(C)c1	Fam108B counter 32.2, PME-1 inh 34.4 | Fam108b inh conf 45.5 | Fam108b ABPP HTS 45.0
CCOC(=O)/C(=N/Nc1ccccc1)c1csc(Nc2ccccc2)n1	Fam108B counter 22 | Fam108b inh conf inactive
CC[C@@H](C)[C@@H]1CN([C@@H](C)CN2CCC[C@H]2CN2C(N)=NC[C@H]2CC(C)C)C(=N)N1CCCC1CCCC1	none (no result: Fam108B counter, PME-1 inh, LYPLA1 inh, LYPLA2 inh)
Cc1cccc2c(N=Nc3ccc(S(=O)(=O)Nc4ccc(Cl)cc4)cc3[N+](=O)[O-])c(O)[nH]c12	Fam108B counter 20 | Fam108b inh conf inactive
Cc1[nH]c2ccccc2c1/C=N/NC(=O)C1CC1(c1ccccc1)c1ccccc1 (configuration not stated)	Fam108B counter 21, PME-1 inh 42 | Fam108b inh conf inactive
Cc1nn(-c2ccccc2)c(N)c1N=Nc1cccnc1	none
CCOC(=O)CNC(=O)Cn1c(C)cc2ccccc2c1=O	none
c1cc2c3c(cccc3c1)NC(c1ccc3c(c1)OCO3)N2	Fam108B counter 24 | Fam108b inh conf inactive
Cc1ccc(-c2ccc(C)c(N)c2C)c(C)c1N	none
CCc1nn(CC(=O)NCCCN(C)Cc2ccccc2)c(=O)c2cc3sc(C)cc3n12	none
CCOC(=O)c1c(C)n(CCOc2ccccc2)c2ccc(O)cc12	none
CCOc1cc(/C=C2\N=C(SC)SC2=O)cc([N+](=O)[O-])c1OC(C)=O	Fam108B counter 22 | Fam108b inh conf inactive
COc1cccc(NC(=O)COc2ccc(C(=O)N3CCN(C)CC3)cc2)c1	none
O=C(NCc1ccccc1CN1CCCC1)c1cc2cc(Cl)ccc2o1	none (no result: Fam108B counter)
C[C@H](CO)N1C[C@H](C)[C@@H](CN(C)S(=O)(=O)c2cn(C)cn2)Oc2c(NS(=O)(=O)c3cccs3)cccc2C1=O	none (no result: Fam108B counter, PME-1 inh, LYPLA1 inh, LYPLA2 inh)
CCn1nc([N+](=O)[O-])c(C(C#N)c2nc3ccccc3n2C)c(Cl)c1=O (configuration not stated)	none
O=C1/C(=C/c2ccc(Cl)cc2)SC(=S)N1CCC(=O)N1CCCCC1CCO (configuration not stated)	none
O=C(C1CCN(S(=O)(=O)c2ccc(F)cc2)CC1)N1CCCC(C(F)(F)F)C1 (configuration not stated)	none
COc1ccc2oc(=O)c(-c3csc(Nc4cccc(O)c4)n3)cc2c1	Fam108B counter 34, PME-1 inh 47 | Fam108b inh conf 39 | Fam108b ABPP HTS 100
Brc1ccc(N/N=C(/N=Nc2nn[nH]n2)c2ccccc2)cc1	Fam108B counter 24.8, PME-1 inh 50.5 | Fam108b inh conf 28.5
COC(=O)C1=C(C)NC2=C(C(=O)c3ccccc32)C1c1cccc(OC)c1 (configuration not stated)	none
O=[N+]([O-])c1cc(C2Nc3cccc4cccc(c34)N2)ccc1Cl	none
S=C(NCCCN1CCOCC1)N(Cc1ccccc1)Cc1ccccc1	none
CCN(CC)c1ccc(/C=C(/C#N)c2nc3ccccc3[nH]2)c(OC(C)C)c1	Fam108B counter 20 | Fam108b inh conf inactive
O=C(O)C(Cc1c[nH]c2ccccc12)NS(=O)(=O)c1ccc(Cl)cc1 (configuration not stated)	none
Cc1[nH]c2ccccc2c1/C=N/Nc1nc(Nc2ccc(F)cc2)nc(N2CCOCC2)n1	Fam108B counter 22 | Fam108b inh conf inactive
CCOC(=O)N1CCN(CCC(=O)Nc2ccc(OC)cc2OC)CC1	none
O=C(c1cc([N+](=O)[O-])ccc1N1CCCCC1)N1CCCCC1	Fam108B counter 38 | Fam108b inh conf inactive
CCOc1ccc(-c2cc(C(=O)NCCCN3CCCC3)c3ccccc3n2)cc1	none
Oc1ccc(/C=N/Nc2cccc3cccnc23)c(O)c1	Fam108B counter 20.6, PME-1 inh 35.7 | Fam108b inh conf 20.7
CCOC(=O)/C(=N\Nc1ccc(OC)cc1)c1csc(Nc2ccccc2)n1	Fam108B counter 23 | Fam108b inh conf inactive
N#Cc1ccc(-c2csc(NC(=O)c3ccc(S(=O)(=O)N4CCc5ccccc5C4)cc3)n2)cc1	none
O=C(OCC(=O)N1CCC(Cc2ccccc2)CC1)c1cc(Br)ccc1O	none (no result: Fam108B counter, PME-1 inh, LYPLA1 inh, LYPLA2 inh)
CC(NC(=O)Cc1ccccc1)C1COc2ccccc2O1 (configuration not stated)	Fam108B counter 124.7 | Fam108b inh conf inactive
